Entries with a potency or affinity are not part of this list. Results filed as inconclusive are left out.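 The calls were made as follows: active = fitted half-maximal concentration no higher than twice the top tested dose, in every repeat run; inconclusive = repeat runs disagree, poor fit, or flat partial inhibition; inactive = the rest.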
molecular target: Endoplasmic reticulum aminopeptidase 1 (Homo sapiens) (UniProt Q9NZ08); test: inhibition of human ERAP1 enzyme activity – biochemical, cherry-pick, set 2, plate reader, dose response (AID 743314); details: Recombinant ERAP1, Leu-AMC fluorescence, 60 min; series mostly up to 11 µM; activity change, negative = inhibition: at the top concentration;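 also: 0% = neutral control wells and -100% = L-leucinethiol positive control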
Sequence (Q9NZ08 whole entry, looked up): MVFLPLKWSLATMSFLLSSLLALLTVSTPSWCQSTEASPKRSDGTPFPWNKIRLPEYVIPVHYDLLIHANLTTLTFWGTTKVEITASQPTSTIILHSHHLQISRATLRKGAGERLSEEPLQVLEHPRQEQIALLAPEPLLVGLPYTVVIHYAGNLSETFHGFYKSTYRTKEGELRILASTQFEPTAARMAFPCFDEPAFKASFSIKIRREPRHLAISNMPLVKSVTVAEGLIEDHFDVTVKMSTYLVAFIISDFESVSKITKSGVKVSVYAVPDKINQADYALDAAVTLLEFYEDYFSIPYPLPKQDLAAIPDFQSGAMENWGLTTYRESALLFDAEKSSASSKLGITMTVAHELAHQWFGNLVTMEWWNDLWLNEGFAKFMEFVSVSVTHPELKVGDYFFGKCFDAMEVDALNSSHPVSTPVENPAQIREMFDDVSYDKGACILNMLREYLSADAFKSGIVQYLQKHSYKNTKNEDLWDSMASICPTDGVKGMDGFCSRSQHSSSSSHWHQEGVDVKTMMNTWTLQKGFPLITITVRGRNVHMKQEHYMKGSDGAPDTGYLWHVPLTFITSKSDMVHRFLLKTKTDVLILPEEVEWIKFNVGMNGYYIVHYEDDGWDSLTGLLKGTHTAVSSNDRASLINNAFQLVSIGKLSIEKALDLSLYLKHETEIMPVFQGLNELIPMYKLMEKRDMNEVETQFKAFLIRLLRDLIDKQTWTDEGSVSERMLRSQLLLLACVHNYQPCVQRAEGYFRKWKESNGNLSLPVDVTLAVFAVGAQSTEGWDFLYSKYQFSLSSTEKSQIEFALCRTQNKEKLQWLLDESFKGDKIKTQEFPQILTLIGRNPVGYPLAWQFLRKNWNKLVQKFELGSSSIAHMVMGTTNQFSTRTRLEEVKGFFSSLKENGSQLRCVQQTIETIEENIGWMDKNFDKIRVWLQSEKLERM

Activity change, negative = inhibition, inactive:
CCN(CC(=O)Nc1ccccc1C(F)(F)F)C(=O)Cn1c(=O)cnc2ccccc21 -3.54%
C[C@H](CO)N1C[C@H](C)[C@@H](CN(C)C)OCCCC[C@H](C)Oc2ccc(NS(=O)(=O)c3ccc(Cl)cc3)cc2C1=O 10.9%
CC(=O)N1CCCCN2[C@H](CO)[C@@H](c3ccc(-c4ccccc4)cc3)[C@H]2C1 32.8%
O=C(Nc1ccc(C(F)(F)F)cc1)N1[C@@H]2CNC[C@H]1C2c1ccc(-c2ccncc2)cc1 (stereo partly drawn) 42.7%
CCCN1[C@@H]2Cn3c(ccc(-c4cccnc4)c3=O)[C@H]1[C@@H](C(=O)NCCc1cn(C)cn1)[C@@H]2CO 36%
CCN1CCN(CCCNC(=O)c2cc3c(s2)-c2ccccc2OC3)CC1 -21.4%
COc1ccc(CN(C)C[C@@H]2Oc3c(NC(=O)NC4CCCCC4)cccc3C(=O)N([C@H](C)CO)C[C@H]2C)cc1 17.6%
CCN(Cc1ccc(OC)c(F)c1)C(=O)C1CCCO1 (stereo not drawn) -14.1%
O=C(C[C@H]1CC[C@@H]2[C@H](COC[C@@H](O)CN2C(=O)Nc2cccc(Cl)c2)O1)N1CCCCC1 63.7%
C[C@H]1CN([C@@H](C)CO)C(=O)c2cccc(NC(=O)Nc3ccc(C(F)(F)F)cc3)c2O[C@H]1CN(C)C 32.4%
C[C@@H]1CCCCO[C@@H](CN(C)Cc2ccc(C(=O)O)cc2)[C@H](C)CN([C@@H](C)CO)C(=O)c2cc(NS(=O)(=O)c3ccc(Cl)cc3)ccc2O1 53.6%
CNC[C@H]1Oc2c(NC(=O)Nc3ccc(F)cc3)cccc2C(=O)N([C@@H](C)CO)C[C@@H]1C 40%
COc1ccccc1-c1cccc(-c2nc(C(=O)Nc3nccs3)cc3c2[C@@H](CCO)N(C(=O)CC2CC2)C3)c1 -7.7%
C[C@@H]1CN([C@@H](C)CO)C(=O)c2cc(-c3ccc(F)cc3)cnc2O[C@@H]1CN(C)CC1CCCCC1 20.9%
CCc1cccc(C)c1NC(=O)c1cc(=O)[nH]c2ccc(S(=O)(=O)N3CCOCC3)cc12 2.94%
CCOC(=O)c1c(NC(=O)COC(=O)CCNS(=O)(=O)c2ccccc2)sc(C(=O)NC)c1C -4.58%
C[C@H]1CN([C@@H](C)CO)C(=O)c2cc(-c3ccc(F)cc3)cnc2O[C@H]1CN(C)CC1CCCCC1 36.7%
C[C@@H]1CN([C@@H](C)CO)C(=O)c2cc(NS(=O)(=O)c3ccc(Cl)cc3)ccc2O[C@@H](C)CCCCO[C@@H]1CN(C)C 20.4%
C[C@@H]1CN([C@H](C)CO)C(=O)c2cc(NC(=O)C3CC3)ccc2O[C@H]1CN(C)Cc1ccncc1 26.1% [at 2.6 µM]
Cc1cccc(C)c1NC(=O)CSc1nnc(NC(=O)c2ccccc2C(=O)O)s1 17.8%
Cc1noc(C)c1NC(=O)N(C)C[C@H]1Oc2c(NC(=O)Nc3ccc(F)cc3)cccc2C(=O)N([C@H](C)CO)C[C@@H]1C 44.6%
Cc1[nH]c2ccccc2c1C(=O)CN1C(=O)C(=O)N(Cc2ccco2)C1=O -9.8%
COc1ccc2c3c(n(C)c2c1)[C@@H](CO)N(C)CC31CN(C(=O)c2cccnc2)C1 27.8%
C[C@H](CO)N1C[C@H](C)[C@H](CN(C)CC2CCCCC2)Oc2ncc(-c3ccc(F)cc3)cc2C1=O 36.6%
Cc1nc2cc(NC(=O)C3COc4ccccc4O3)ccc2s1 (stereo not drawn) -0.647%
O=C(Cc1ccccn1)N1CC(=O)N2[C@@H](CO)[C@H](c3ccc(C#CC4CCCC4)cc3)[C@@H]2C1 30.6%
CN(C)C(=O)[C@@H]1[C@@H](CO)[C@@H]2Cn3c(ccc(/C=C/c4ccccc4)c3=O)[C@@H]2N1C(=O)c1cnccn1 10.7%
C[C@@H]1CN([C@@H](C)CO)C(=O)c2cc(NC(=O)CCN3CCOCC3)ccc2O[C@H]1CN(C)S(=O)(=O)c1ccccc1 22.1%
O=C(COC(=O)c1ccc(CO)cc1)Nc1ccc2ccccc2c1 1.79%
O=C(C[C@H]1CC[C@H](NC(=O)C2CCOCC2)[C@H](CO)O1)NCc1ccncc1 27.6%
COc1ccc(CN(C)C[C@H]2OCCCC[C@@H](C)Oc3ccc(NS(=O)(=O)c4cccs4)cc3C(=O)N([C@@H](C)CO)C[C@@H]2C)cc1 53.9%
CC(Sc1nnc(-c2cccnc2)n1C)C(=O)N1CCOCC1 (stereo not drawn) -6.46%
COc1ccccc1CN1[C@H](CO)[C@@H](c2ccccc2)C12CN(C(=O)c1ccccn1)C2 18.1%
COc1ccc(CN(C)C[C@@H]2OCCCC[C@H](C)Oc3ccc(NS(=O)(=O)c4cccs4)cc3C(=O)N([C@H](C)CO)C[C@@H]2C)cc1 48.1%
CCCC#Cc1ccc2c(c1)O[C@H](CN(C)Cc1ccncc1)[C@@H](C)CN([C@H](C)CO)S2(=O)=O 14.5%
O=C(CN1CCN(S(=O)(=O)N2CCOCC2)CC1)Nc1ccc(Cl)c(Cl)c1 11.9%
C[C@@H]1CN([C@@H](C)CO)C(=O)c2cccc(NC(=O)Nc3ccc(C(F)(F)F)cc3)c2O[C@H]1CN(C)C 29%
C[C@@H]1CN([C@H](C)CO)C(=O)c2cc(NC(=O)CCN3CCOCC3)ccc2O[C@H]1CN(C)S(=O)(=O)c1ccccc1 24.3%

Reference: PubChem BioAssay AID743314 (Broad Institute, 2014)
